Source: PubChem BioAssay (NCI)
Compounds without any hit were thinned out: in the full panel of roughly 79,000, 15% have a hit. No stated cut-off is given here; in the data, active means growth inhibition above about 70%; inactive means the rest.

How the values were obtained:
[1] = NCI Yeast Anticancer Drug Screen. Data for the rad50 strain (AID 155);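 further: 0% = growth of vehicle-only cultures of the same strain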; conditions: S. cerevisiae rad50 strain growth inhibition; at 50.0 µM; active compounds read high
Summary of the method: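 Compounds were tested on a yeast strain with an engineered DNA damage repair alteration; the reported value is growth inhibition normalised to vehicle treatment.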

[2] = NCI Yeast Anticancer Drug Screen. Data for the mec2-1 strain (AID 157); conditions: S. cerevisiae mec2-1 strain, at 50.0 µM, active compounds read high
Summary of the method: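 Mutant yeast (mec2-1) grown with compound; growth inhibition relative to vehicle control reported.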

[3] = NCI Yeast Anticancer Drug Screen. Data for the sgs1 mgt1 strain (AID 161);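 further: 0% = growth of cultures given vehicle only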; conditions: S. cerevisiae sgs1 mgt1 strain, at 50.0 µM, active compounds read high
Summary of the method: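 Growth of a repair-deficient yeast mutant was monitored after compound treatment and expressed as inhibition relative to vehicle-treated cultures.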

[4] = NCI Yeast Anticancer Drug Screen. Data for the cln2 rad14 strain (AID 165);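 further: 0% = growth equal to vehicle treated cultures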; conditions: S. cerevisiae cln2 rad14 strain, at 50.0 µM, active compounds read high
Summary of the method: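 Readout is yeast growth inhibition versus vehicle-treated controls, using a strain with cln2 and rad14 alterations exposed to compound.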

[5] = NCI Yeast Anticancer Drug Screen. Data for the bub3 strain (AID 167); conditions: S. cerevisiae bub3 mutant strain, at 50.0 µM, active compounds read high
Summary of the method: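 Growth of a checkpoint-deficient yeast mutant is measured after compound exposure. Values represent inhibition relative to vehicle.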

[6] = NCI Yeast Anticancer Drug Screen. Data for the mlh1 rad18 strain (AID 175); conditions: S. cerevisiae mlh1 rad18 strain growth inhibition; at 50.0 µM; active compounds read high
Summary of the method: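 Genetically defined yeast (DNA repair-deficient) exposed to compounds; growth inhibition determined relative to vehicle.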

Measured: growth inhibition

O=C(NC(=O)c1ccccc1[N+](=O)[O-])Nc1ccc(Oc2ncc(Cl)cn2)c(C(F)(F)F)c1
inactive: [1] 17.1% | [2] -23.6% | [3] 7.4% | [4] -17.1% | [5] 0.5% | [6] -54.6%

CCOP(C)(=O)/C(Cc1ccc(OC)c(OC)c1)=N\O (configuration not stated)
inactive: [1] -21.4% | [2] -22.8% | [3] -14.8% | [4] 10.4% | [5] 23% | [6] -17.2%

COC(=O)CCOc1ccccc1
inactive: [1] 15.1% | [2] 5.1% | [3] 0.25% | [4] 11.9% | [5] -8.8% | [6] -18.8%

CN(C)CCCNC(=O)CCNC(=O)c1cc(NC(=O)c2cc(NC(=O)c3cc(NC(=O)c4nc(NC(=O)CCCNC(=O)c5cc(NC(=O)c6cc(NC(=O)c7cc(NC(=O)c8nccn8C)cn7C)cn6C)cn5C)cn4C)cn3C)cn2C)cn1C
inactive: [1] -17.3% | [2] -31.9% | [3] 23.1% | [4] 28.8% | [5] 15.3% | [6] -46.4%

Nc1ccc2ccccc2c1[N+](=O)[O-]
inactive: [1] 25.9% | [2] 10.1% | [3] 37.6% | [4] 17.5% | [5] 14.9% | [6] 39.3%

CCOCCOC(=O)CCCCCCCCC(=O)OCCOCC
inactive: [1] 9.7% | [2] 11.9% | [3] 12.6% | [4] 37.9% | [5] 25.6% | [6] 25.9%

N/C(=C\C(=O)c1ccccc1)C(=O)c1ccccc1
inactive: [1] 5.7% | [2] 4.65% | [3] -15.5% | [4] -10.7% | [5] 0.65% | [6] -1.55%

CC1=C(Br)C(=O)C(C(C)C)=CC1=O
inactive: [1] -38.2% | [2] -20.6% | [3] -6.75% | [4] -4.9% | [5] 3.5% | [6] 0.9%

CC(=O)c1cc(CC2Cc3cc4c(cc3C2=O)CCC4)cc2c1CCC2 (configuration not stated)
inactive: [1] -37.5% | [2] -36.1% | [3] -14.2% | [4] 9% | [5] -6.45% | [6] -4.85%

NC(N)=NC(N)=Nc1ccc(C(=O)O)cc1
inactive: [1] -7.4% | [2] 5.95% | [3] -26.8% | [4] -29.2% | [5] -68% | [6] -4%

O=C(c1ccc(F)cc1)C1CCC1
inactive: [1] 16.3% | [2] -22.7% | [3] 16.6% | [4] 18.1% | [5] 18.6% | [6] 22.1%

Cn1c(C(N)=O)cc(=O)n1-c1ccc([N+](=O)[O-])cc1
inactive: [1] 6.35% | [2] 18.7% | [3] 4.45% | [4] 3.8% | [5] -6% | [6] 0.35%

CC(=O)Oc1c(Cl)c(Cl)c(C#N)c(Cl)c1C#N
inactive: [1] 30.4% | [2] 1.7% | [3] 26.2% | [4] 10.8% | [5] 8.8% | [6] 26.1%

C(=N\NC1=NCCN1)/c1ccccc1
inactive: [1] -1.35% | [2] -9.05% | [3] 5.6% | [4] -36.8% | [5] -7.4% | [6] 13.3%

N#CC(C#N)=CN1CCNC1=S
inactive: [1] 14.3% | [2] -1.2% | [3] 20.4% | [4] 16.6% | [5] 17.6% | [6] 17.6%

Cc1cc2c3ccccc3n(C)c2c2c1C(=O)C=CC2=O
inactive: [1] 6.5% | [2] 20.4% | [3] 20.9% | [4] 3.1% | [5] -7.35% | [6] 55.8%

Cc1c(C(CC(=O)c2ccccc2)C(=O)O)c2ccccc2n1C (configuration not stated)
inactive: [1] 2.05% | [2] -25.3% | [3] 23.2% | [4] -32.3% | [5] 52% | [6] -11.4%

ON=C(C1CCCCC1)C1CCCCC1
inactive: [1] -7.35% | [2] -29.1% | [3] -13% | [4] -37.6% | [5] -18.3% | [6] -32.9%

O=c1cc(-c2ccccc2)c2cc3c(=O)ccoc3cc2o1
inactive: [1] 12.8% | [2] 27.1% | [3] 12% | [4] 14.9% | [5] -1.55% | [6] 0.95%

Cc1cc(=O)[nH]c(NNC(C#N)c2ccccc2O)n1 (configuration not stated)
inactive: [1] -19.3% | [2] -27.9% | [3] -22.1% | [4] -12% | [5] 1.5% | [6] -34.8%

CC(=O)[O-].[Mn+3].[O-]c1ccccc1C=NCCNCCN=Cc1ccccc1[O-]
inactive: [1] 17.9% | [2] 8.1% | [3] 49.6% | [4] -7.35% | [5] 8.3% | [6] 51.1%

COc1ccc(COC(=O)Nc2cccc(Cl)c2C)cc1
inactive: [1] -1.2% | [2] 8.95% | [3] 14.8% | [4] -25.7% | [5] -8.85% | [6] -3.2%

NC(=O)c1ccc(C(F)(F)F)cc1O
inactive: [1] 7.6% | [2] 12.6% | [3] -4.65% | [4] -21.4% | [5] 1.2% | [6] 10%

O=C(NCCCCCCNC(=O)NCc1ccc(Cl)c(Cl)c1)NCc1ccc(Cl)c(Cl)c1
inactive: [1] 13.6% | [2] 4% | [3] -3.8% | [4] -3.8% | [5] -1.9% | [6] 16.9%

CC(=O)Nc1ccc(/C=N/NS(=O)(=O)c2ccc(C)cc2)cc1
inactive: [1] 0.3% | [2] 34.7% | [3] 16.9% | [4] -1.85% | [5] 30.6% | [6] 17.1%

Oc1cccc2c(O)cccc12
inactive: [1] 0.55% | [2] 22.8% | [3] 26.4% | [4] -9.55% | [5] 25.5% | [6] 32.8%

Cc1c(C)c(C)c(CCl)c(CCl)c1C
inactive: [1] 36.1% | [2] 16.9% | [3] 31.9% | [4] 10.4% | [5] 8.3% | [6] 24.6%

CC1(C)OC2C(CO)OC(n3cnc4c(=S)nc(N)[nH]c43)C2O1 (configuration not stated)
inactive: [1] 18.6% | [2] 12.8% | [3] 2.5% | [4] -24.1% | [5] 12.5% | [6] 21.7%

Cc1c(Cl)cc(Cl)c(N)c1Cl
inactive: [1] -4.4% | [2] -13.7% | [3] -18% | [4] -5.3% | [5] -16.1% | [6] -15.2%

O=C(OCc1ccccc1)C1(N2CN(C3(C(=O)OCc4ccccc4)CCCC3)CN(C3(C(=O)OCc4ccccc4)CCCC3)C2)CCCC1
inactive: [1] -8.05% | [2] -5.7% | [3] 2.25% | [4] 16.9% | [5] 13.5% | [6] 2.15%

CC(=O)Nc1ccc2oc(=O)ccc2c1
inactive: [1] -19.2% | [2] -12.7% | [3] -15.4% | [4] -0.5% | [5] -4.2% | [6] -11.1%

CCC(=O)Oc1ccc(C(C)(C)C)cc1
inactive: [1] -5.85% | [2] -3.75% | [3] 1.95% | [4] -2.25% | [5] 11.1% | [6] 1.1%

CC(=O)Nc1ccccc1NOC(=O)c1ccccc1NC(C)=O
inactive: [1] -3.1% | [2] -8.9% | [3] 4.45% | [4] 32.7% | [5] 25.1% | [6] 18.1%

Nc1ncc2c(ncn2CC(O)CO)n1 (configuration not stated)
inactive: [1] -24.6% | [2] -2.5% | [3] -1.55% | [4] 4.65% | [5] -3% | [6] -3.25%

Cc1cc(C)c(NS(=O)c2cccc(Cl)c2)c(C)c1 (configuration not stated)
inactive: [1] -29.1% | [2] -26.3% | [3] -59.2% | [4] 1.35% | [5] -35.2% | [6] -50.2%

Cn1c(=O)c2[nH]c(N(CCO)CCO)nc2n(C)c1=O
inactive: [1] 7.75% | [2] 9.95% | [3] 23.9% | [4] 21.9% | [5] -2.3% | [6] 15.1%

CCC(=O)NN(C(C)=O)c1ccccc1
inactive: [1] 10.3% | [2] -21.4% | [3] 6.4% | [4] -16.2% | [5] 8.8% | [6] 18.9%

O=NNc1ccc(Oc2ccccc2)cn1
inactive: [1] 15.4% | [2] -13.5% | [3] -7.9% | [4] -9% | [5] -19.8% | [6] -1.85%

COC(=O)C(C)c1cc2ccccc2[nH]1 (configuration not stated)
inactive: [1] -8% | [2] -8.65% | [3] 0.9% | [4] -11.4% | [5] -46.7% | [6] 0.75%

O=C(O)/C=C/c1ccc(O)c(O)c1
inactive: [1] 18.3% | [2] -7.15% | [3] 0.5% | [4] 9.9% | [5] 7.25% | [6] 7.65%

CC(C)C(=O)OC1CCCCC1Cc1ccccn1 (configuration not stated)
inactive: [1] 21.1% | [2] -3.25% | [3] 29.1% | [4] -17% | [5] 24.1% | [6] -6.8%

COC(=O)C1CSCN1 (configuration not stated)
inactive: [1] -23.9% | [2] -4.3% | [3] -26.9% | [4] -61.4% | [5] -3.5% | [6] -12.8%
